Rows were chosen to be rich in hits. Some 1.5% of all compounds tested hit in one or more screens of this group.
CRFBP-R2 agonist = CRF-BP/CRF-R2 complex agonism; HEK293 CRF-R2/CRF-BP, calcium dye fluorescence (FLIPR); percent of saturating CRF peptide response; activation, % at 13.2 µM; actives 0.46% (n = 350,000);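 active = activation of at least 50%, plus an integration ratio under a set limit after plate pattern correction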;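 also: plate controls were neutral control wells without compound for no effect and CRF at EC100 for full effect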
IDE inh = inhibitors of human insulin-degrading enzyme in cells; inhibition, % at 5.59 µM; HEK cells, FAbetaB cleavage, fluorescence polarization; AID 434962; actives 0.41% (n = 320,000);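 active = percent inhibition above the average of all tested compounds plus 3 SD, set per screening campaign, cut at about 16% in these data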;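 also: IDE supplied by intact live HEK cells; FP after avidin binding of uncleaved biotin substrate so inhibition keeps polarization high; 0% = DMSO wells and 100% = 60 µM reference IDE inhibitor Ii1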
IDE act = boosts human insulin-degrading enzyme activity in HEK cells; P14735; FAbeta-B cleavage, fluorescence polarization; 0% vehicle, 100% cell-free pure enzyme wells; activation, % at 5.96 µM; AID 493087; actives 0.073% (n = 340,000);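 active = activation above the mean of all tested compounds plus 3 SD, set per screening campaign, cut at about 17% in these data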
TPT1 inh = C. albicans TPT1 enzyme inhibition. recombinant caTPT1, FP RNA substrate dephosphorylation. inhibition, % at 5 µM. actives 0.81% (n = 300,000);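 active = inhibition above the mean of all tested compounds plus 3 SD, set per screening campaign, cut at about 24% in these data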;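 also: plate controls were DMSO alone for no effect and ferristatin control at 100 nM for full effect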
cardiac RTF act = cardiac RTF calcium sensitization; P19429+P45379; IANBD-labeled TnC RTF fluorescence at EC20 calcium; 0% EC20 calcium, 100% full calcium; activation, % at 7.2 µM; actives 0.24% (n = 340,000); AID 493008;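 active = activation above the mean over all tested compounds plus 3 SD, cut at about 30% in these data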;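 also: rise in fluorescence read as greater calcium sensitivity of cardiac thin filaments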
RTF Ca sens inh = cardiac RTF calcium desensitization | actives 0.12% (n = 340,000) | inhibition, % at 7.15 µM | P19429+P45379 | IANBD-labeled cardiac RTF, Ca2+ fluorescence;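 active = inhibition above the mean inhibition of all tested compounds plus 3 SD, cut at about 17% in these data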;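 also: assay run at fixed EC70 calcium of 1.6 mM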
caTPT1 confirm = confirmation of Candida albicans TPT1 inhibitors; shares compounds with TPT1 inh; recombinant caTPT1, fluorescence polarization, RNase T1 coupled; inhibition, % at 5 µM; actives 74% (n = 2,400);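 active = inhibition above the primary screen limit, the mean inhibition of all tested compounds plus 3 SD, cut at about 25% in these data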
RNase T1 inh = counter-screen for TPT1 inhibitors: inhibitors of Aspergillus oryzae RNase T1 | shares compounds with TPT1 inh | RNase T1 cleavage, fluorescence polarization, 1536-well | inhibition, % at 5 µM | actives 83% (n = 2,400);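 active = inhibition above the solvent-only control well mean plus 3 SD, limit set per screening run, cut at about 23% in these data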;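 also: plate controls were DMSO wells with enzyme for no effect and wells without RNase T1 for full effect; inhibitors block cleavage so intact labeled substrate keeps polarization high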
Target sequence (P00651 whole entry, looked up): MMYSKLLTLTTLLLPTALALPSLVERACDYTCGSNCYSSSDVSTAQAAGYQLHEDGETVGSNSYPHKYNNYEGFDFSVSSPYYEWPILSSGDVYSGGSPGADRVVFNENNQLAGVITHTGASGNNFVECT
* marks the source's active call; other numbers are inactive results; i = inactive; . = no result shown.

SMILES	CRFBP-R2 agonist	IDE inh	IDE act	TPT1 inh	cardiac RTF act	RTF Ca sens inh	caTPT1 confirm	RNase T1 inh
O=C(Nc1cc(S(=O)(=O)Nc2ccccc2Cl)ccc1O)c1ccc(F)cc1F	24	12	-3	.	-3	3	.	.
COc1ccc(OC(=O)C(C)N2C(=O)c3ccccc3C2=O)cc1 (stereo not given)	0	0	-2	1	4	-2	.	.
CC1(C)CC2CC(C)(CN2/C=N/c2sc3c(c2C#N)CC(C)(C)NC3(C)C)C1 (stereo not given)	-1	2	.	2	.	.	.	.
NC1=NC(=Nc2cccc(S(N)(=O)=O)c2)c2ccccc21	-1	-1	-1	-2	-3	-8	.	.
Cc1sc2nc(CSc3nnc(Cc4cccs4)n3C3CCCCC3)[nH]c(=O)c2c1C	16	1	5	38*	6	-4	66*	74*
O=C(O)c1ccccc1N/N=C/C1=C(N2CCOCC2)C(=C\c2ccccc2)/CC1	9	5	6	25*	4	4	93*	102*
Cc1ccc(C(=O)NCCCNC(=O)c2ccccc2F)cn1	0	5	6	1	4	-6	.	.
COc1cc2ccccc2cc1C(=O)Nc1sc2c(c1C(N)=O)CCN(C(C)C)C2	.	10	-1	82*	-7	-8	54*	62*
COc1cc(N=Nc2cccc(S(N)(=O)=O)c2)c2ccccc2c1N	4	10	2	89*	-1	-11	44*	54*
Cn1nnnc1SCc1nc2scc(-c3ccc(Cl)cc3)c2c(=O)[nH]1	1	7	-1	29*	-1	-17	50*	59*
Cc1ccc(NC(=O)c2ccccc2SCC(=O)N2CCCC2)cc1S(=O)(=O)N(C)C	0	2	-2	-1	-1	-5	.	.
COc1ccccc1C1CC(c2ccccc2)=NN1C(=S)Nc1ccccc1 (stereo not given)	1	0	3	-3	4	-14	.	.
CC(=O)NC(NC(=S)N1CCCCCC1)C(Cl)(Cl)Cl (stereo not given)	0	2	-2	-7	4	-4	.	.
COc1ccccc1CN1CC(C(=O)NCc2cc(C(C)C)no2)CCC1=O (stereo not given)	2	2	1	-4	-3	-5	.	.
CCN1C(=O)/C(=C\N2CCCCCC2)SC1=S	3	4	-4	10	-1	6	.	.
Cc1ccc(OCC(=O)Nc2ccc(S(=O)(=O)Nc3ccccn3)cc2)c(C)c1	-1	3	0	36*	4	2	3	6
CN1/C(=C\C=C(/C#N)C(=O)Nc2ccc(Cl)cc2)C(C)(C)c2ccccc21	141*	1	-5	112*	10	-18	36*	52*
Cc1ccc(/C=C2\SC(=S)N(NS(=O)(=O)c3ccc(C)cc3)C2=O)cc1	2	-4	6	4	-4	5	.	.
Cc1ccc(/C=C/c2nc3ccccc3s2)s1	12	5	-2	42*	4	-4	43*	54*
Cc1nc2ccccc2c(=O)n1/N=C/c1ccc2ccccc2c1O	-3	1	-1	54*	-3	-1	26*	35*
CCOC(=O)Cc1cc(=O)n(-c2nc3ccccc3s2)[nH]1	0	5	2	28*	-1	0	14	24*
CN(Cc1cn(Cc2ccccc2)nc1-c1ccc2c(c1)OCO2)Cc1nccn1C	-1	-4	3	-3	1	6	.	.
CC(C)=C(NC(=O)c1ccccc1Cl)C(=O)NCCc1nc2ccccc2[nH]1	2	.	.	.	.	.	.	.
Cn1cc(C(=O)N/N=C/c2c(O)ccc3ccccc23)ccc1=O	5	15	-7	57*	7	-17	70*	54*
N#C/C(=C\c1ccc(N2CCOCC2)o1)c1ccccc1	6	-5	-9	67*	3	-2	138*	137*
SMILES	CRFBP-R2 agonist	IDE inh	IDE act	TPT1 inh	cardiac RTF act	RTF Ca sens inh	caTPT1 confirm	RNase T1 inh
O=C(NN1C(=O)/C(=C/C=C/c2ccco2)SC1=S)c1ccncc1	0	2	.	86*	.	.	58*	36*
O=C(Nc1ccc(N2CCCC2)cc1)c1cccc(F)c1	1	2	-3	4	2	-7	.	.
Cc1ccc(S(=O)(=O)NCc2ccncc2)c(C)c1C	53*	0	4	-2	-1	-7	.	.
CNc1ccc(Br)cc(C(=O)/C=C/c2ccc(Cl)cc2Cl)c1=O	3	-5	-4	69*	8	-18	58*	72*
Cc1c(NC(=O)Nc2cccc(C#N)c2)c(=O)n(-c2ccccc2)n1C	0	-1	-2	-1	-4	-11	.	.
CC1=C(C(=O)Nc2cccc(C(=O)NC(C)c3ccccc3)c2)SCCO1 (stereo not given)	-3	3	6	-2	-4	-9	.	.
Cn1c(CN2CCCC2)nc2cc(NC(=O)COc3ccc(Cl)cc3)ccc21	-1	1	-8	60*	12	-5	7	12
COc1cc(OC)c(OC)cc1/C=C/C(=O)c1ccc(NS(=O)(=O)c2ccc(C)cc2)cc1	20	13	-12	78*	35*	-29	86*	95*
N#C/C(=C\c1ccc(-c2ccccc2)cc1)c1nc(-c2ccco2)cs1	9	7	-4	61*	9	-3	21	28*
CC(C)Nc1ccc(C(CC(N)=O)NC(=O)Cc2cccc3ccccc23)cc1[N+](=O)[O-] (stereo not given)	0	4	-2	75*	1	-54	85*	95*
COc1cc(/C=C(\C#N)C(=O)N2CCc3ccccc32)ccc1O	1	14	-29	36*	-1	-8	71*	76*
COc1cc(CNC2CCCCCC2)cc(OC)c1OC	-1	0	-7	-1	0	-5	.	.
CN1CCN(C(=O)/C(=C/c2ccc(N(C)C)cc2)NC(=O)c2ccccc2)CC1	4	-2	-2	45*	-1	-13	48*	58*
N#Cc1cnn(-c2ccccc2)c1NC(=O)c1ccccc1F	0	-2	3	.	-6	2	.	.
COc1ccc(NC(=O)c2ccc(=O)[nH]c2)cc1S(=O)(=O)N1CCOCC1	-1	.	5	.	0	-4	.	.

Bioassay records: PubChem BioAssay, several laboratories
